The values that follow come from PubChem BioAssay (Tox21).

Structures are written as SMILES. Values joined by “and” are separate entries in the source; they are usually repeats but may differ in a detail not shown here. Equal entries are not always repeated. Records with an inconclusive call do not appear. Where a call stands in place of a potency, no number is given. A number with no mark means an inactive call. Active and inactive are the calls of the source. Calls come from the whole dose curve; as a rule, active = well fitted curve in the direction sought with a large enough effect in the repeat runs; inconclusive = weak or mixed curves; inactive = no such curve, though single readings can be large; an effect the other way counts as inactive or inconclusive.

The first assay can be described thus: qHTS RealTime-Glo MT Cell Viability Assay in HEK293 cells - 16 hour (AID 1224872). Note: top concentration of the series differs between compounds; nearly all actives have a fitted effect of over 50% in size. The conditions noted are these: RealTime-Glo luminescence; series mostly up to 76.8 µM; activity change, negative = cytotoxicity: at the top concentration. The gist of the method:
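HEK293 cells seeded with NanoLuc/prosubstrate reagent, rested 5 h at 37 C, then dosed and kept at 37 C up to 40 h. Nonlytic real-time luminescence from viable cells read at 0, 8, 16, 24, 32 and 40 h.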
In general terms: qHTS replaces the single test concentration by a dilution series.
Take `Nc1ccc(S(=O)(=O)Nc2nccs2)cc1`: the Potency result was “inactive”.
For `Cc1ccc(S(=O)(=O)NC(=O)NN2CCCCCC2)cc1`, the Potency result was “inactive”.
Regarding `Cc1noc(NS(=O)(=O)c2ccc(N)cc2)c1C`, the Potency entry was “inactive”.
As for `O=c1cc[nH]c(=S)[nH]1`, the Potency entry was “inactive”.
On the same count and under the same terms, to `Cc1ccccc1C(OCCN(C)C)c1ccccc1` (centres undefined) belongs “inactive”; to `CC(C)(Oc1ccc(C2CC2(Cl)Cl)cc1)C(=O)O` (centres undefined), “inactive”.
Still for that read-out and setting: to `CCCNC(=O)NS(=O)(=O)c1ccc(Cl)cc1` belongs “inactive”.
On the same count and under the same terms, to `O=S(=O)(O)NC1CCCCC1` belongs “inactive”.
Turning to `CCCCC1C(=O)N(c2ccccc2)N(c2ccccc2)C1=O`, the Potency result was “inactive”.
Consider `Cc1cc(=O)n(-c2ccccc2)n1C`, for which the Potency result was “inactive”.
The same measure, in the same setting: the value for `O=C(O)c1cc(N=Nc2ccc(S(=O)(=O)Nc3ccccn3)cc2)ccc1O` was “inactive”; that for `C[C@]12C=CC(=O)C=C1CC[C@@H]1[C@@H]2[C@@H](O)C[C@@]2(C)[C@H]1CC[C@]2(O)C(=O)CO` was “inactive”; that for `CC(C)[C@@H]1CC[C@@H](C)C[C@H]1O` was “inactive”.
In the case of `OCCc1ccccc1`, the Potency entry was “inactive”.
With `O=C(C1CCCCC1)N1CC(=O)N2CCc3ccccc3C2C1` (centres undefined), the “activity change, negative = cytotoxicity” value is -13.2% [at 35.3 µM].
Take `O=C1NC(=O)c2ccccc21`: the Potency result is “inactive”.
Still for that read-out and setting: to `O=C(O)CS` belongs “inactive”; to `CCCC(CCC)C(=O)O`, “inactive”.
Same read-out and setting: to `Cn1cc[nH]c1=S` belongs “inactive”; to `Cc1cn([C@H]2C[C@H](N=[N+]=[N-])[C@@H](CO)O2)c(=O)[nH]c1=O`, “inactive”.
Still for that read-out and setting: to `Nc1ccc(S(=O)(=O)c2ccc(N)cc2)cc1` belongs “inactive”.
For `O=S(=O)(O)c1ccc2cc(O)ccc2c1`, the Potency entry was “inactive”.
For `CCOc1ccc(NC(=O)CC(C)O)cc1` (centres undefined), the Potency result is “inactive”.
For `C/C=C/c1ccc(OC)cc1`, the Potency result was “inactive”.
As for `O=C1CN(/N=C/c2ccc([N+](=O)[O-])o2)C(=O)N1`, the Potency result was “inactive”.
As for `CC(=O)Nc1nnc(S(N)(=O)=O)s1`, the Potency result was “inactive”.
Take `Cn1c(=O)c2[nH]cnc2n(C)c1=O`: the Potency result was “inactive”.
The same measure, in the same setting: the value for `CC(O)C(=O)O` (centres undefined) was “inactive”.
As to `Cc1ccc(O)cc1`, the Potency entry is “inactive”.
As to `COc1ccc2[nH]cc(CCNC(C)=O)c2c1`, the Potency entry was “inactive”.
`NC(=O)NC1NC(=O)NC1=O` (centres undefined): the Potency entry was “inactive”.
Regarding `NC(=O)c1ccccc1O`, the Potency entry is “inactive”.
With `O=c1ccc2ccccc2o1`, the Potency entry is “inactive”.
Turning to `Cc1cc(=O)[nH]c(=S)[nH]1`, the Potency entry is “inactive”.
In the case of `CC(=O)OCC(COC(C)=O)OC(C)=O`, the Potency entry is “inactive”.
As for `O=C(O)c1cccnc1`, the Potency entry is “inactive”.

A further assay is described as follows: qHTS RealTime-Glo MT Cell Viability Assay in HepG2 cells - 8 hour (AID 1224873). Note: nearly all actives have a fitted effect of over 55% in size. As to conditions: RealTime-Glo luminescence; series mostly up to 76.8 µM; viability change, negative = cytotoxic: at the top concentration. The gist of the method: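 HepG2 cells (600/well) mixed with RealTime-Glo MT reagent, settled 5 h at 37 C/5% CO2 before compound addition. Nonlytic NanoLuc luminescence from viable-cell prosubstrate reduction read repeatedly during 40 h treatment at 37 C.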
On to `N=C(N)c1ccc(OCCCCCOc2ccc(C(=N)N)cc2)cc1`, for which the compound was called inactive.
With `Nc1ccc(S(=O)(=O)Nc2nccs2)cc1`, the compound was classed as inactive.
For the compound `Cc1ccc(S(=O)(=O)NC(=O)NN2CCCCCC2)cc1`, the compound was called inactive.
Same read-out and setting: the value for `Cc1noc(NS(=O)(=O)c2ccc(N)cc2)c1C` was “inactive”; that for `O=c1cc[nH]c(=S)[nH]1` was “inactive”.
The same measure, in the same setting: the value for `Cc1ccccc1C(OCCN(C)C)c1ccccc1` (centres undefined) was “inactive”; that for `CC(C)(Oc1ccc(C2CC2(Cl)Cl)cc1)C(=O)O` (centres undefined) was “inactive”.
Take `CCCNC(=O)NS(=O)(=O)c1ccc(Cl)cc1`: the outcome was inactive.
As to `O=S(=O)(O)NC1CCCCC1`, the result was inactive.
On the same count and under the same terms, to `CCCCC1C(=O)N(c2ccccc2)N(c2ccccc2)C1=O` belongs “inactive”; to `Cc1cc(=O)n(-c2ccccc2)n1C`, “inactive”.
Still for that read-out and setting: to `O=C(O)c1cc(N=Nc2ccc(S(=O)(=O)Nc3ccccn3)cc2)ccc1O` belongs “inactive”; to `C[C@]12C=CC(=O)C=C1CC[C@@H]1[C@@H]2[C@@H](O)C[C@@]2(C)[C@H]1CC[C@]2(O)C(=O)CO`, “inactive”.
The same measure, in the same setting: the value for `CC(C)[C@@H]1CC[C@@H](C)C[C@H]1O` was “inactive”.
Regarding `OCCc1ccccc1`, the outcome was inactive.
In the case of `O=C(C1CCCCC1)N1CC(=O)N2CCc3ccccc3C2C1` (centres undefined), the outcome was inactive.
As to `O=C1NC(=O)c2ccccc21`, the compound was classed as inactive.
`O=C(O)CS`: the compound was called inactive.
Turning to `CCCC(CCC)C(=O)O`, the compound was classed as inactive.
The same measure, in the same setting: the value for `Cn1cc[nH]c1=S` was “inactive”.
Regarding `Cc1cn([C@H]2C[C@H](N=[N+]=[N-])[C@@H](CO)O2)c(=O)[nH]c1=O`, the compound was called inactive.
Same read-out and setting: to `Nc1ccc(S(=O)(=O)c2ccc(N)cc2)cc1` belongs “inactive”; to `O=S(=O)(O)c1ccc2cc(O)ccc2c1`, “inactive”.
`CCOc1ccc(NC(=O)CC(C)O)cc1` (centres undefined): the result was inactive.
Take `C/C=C/c1ccc(OC)cc1`: the compound was classed as inactive.
The same measure, in the same setting: to `O=C1CN(/N=C/c2ccc([N+](=O)[O-])o2)C(=O)N1` belongs “inactive”; to `CC(=O)Nc1nnc(S(N)(=O)=O)s1`, “inactive”.
As for `Cn1c(=O)c2[nH]cnc2n(C)c1=O`, the compound was called inactive.
With `CC(O)C(=O)O` (centres undefined), the result was inactive.
Regarding `Cc1ccc(O)cc1`, the call was inactive.
On to `COc1ccc2[nH]cc(CCNC(C)=O)c2c1`, for which the outcome was inactive.
As to `NC(=O)NC1NC(=O)NC1=O` (centres undefined), the call was inactive.
Same read-out and setting: to `NC(=O)c1ccccc1O` belongs “inactive”.
For the compound `O=c1ccc2ccccc2o1`, the compound was classed as inactive.
For the compound `Cc1cc(=O)[nH]c(=S)[nH]1`, the compound was called inactive.
`CC(=O)OCC(COC(C)=O)OC(C)=O`: the call was inactive.
In the case of `O=C(O)c1cccnc1`, the compound was called inactive.

The nature of the next assay: qHTS RealTime-Glo MT Cell Viability Assay in HEK293 cells - 40 hour (AID 1224874). Note: nearly all actives have a fitted effect of over 50% in size. Note: potency is the fitted concentration of half-maximal effect. The conditions noted are these: RealTime-Glo luminescence; max response: hits give low values. The gist of the method:
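HEK293 cells mixed with RealTime-Glo reagents (NanoLuc plus cell-permeant prosubstrate) at 600 cells/well, preincubated 5 h at 37 C/5% CO2, then given 23 nL compound in DMSO. Nonlytic luminescence from viable cells was read at 0, 8, 16, 24, 32 and 40 h.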
For `N=C(N)c1ccc(OCCCCCOc2ccc(C(=N)N)cc2)cc1`, the Potency was 9.73 µM (active) and 16.6 µM (active) and 21.3 µM (active).
As to `Nc1ccc(S(=O)(=O)Nc2nccs2)cc1`, the max response is 5.06% [middle of 4 runs].
For `Cc1ccc(S(=O)(=O)NC(=O)NN2CCCCCC2)cc1`, the max response was 3.5% and 3.12% and 7.81%.
For `Cc1noc(NS(=O)(=O)c2ccc(N)cc2)c1C`, the max response was 3.99% and 6.51% and 6.27%.
Turning to `O=c1cc[nH]c(=S)[nH]1`, the max response was 6.11% and 3.88% and 9.23%.
For `Cc1ccccc1C(OCCN(C)C)c1ccccc1` (centres undefined), the max response was -3.03% and -20.7% and -19.7%.
Turning to `CC(C)(Oc1ccc(C2CC2(Cl)Cl)cc1)C(=O)O` (centres undefined), the max response was 2.51% and 10.4%.
Still for that read-out and setting: the value for `CCCNC(=O)NS(=O)(=O)c1ccc(Cl)cc1` was 1.38% and -0.751% and 0.902%.
For the compound `O=S(=O)(O)NC1CCCCC1`, the max response was 10.8% and 12.2% and -1.58%.
Turning to `CCCCC1C(=O)N(c2ccccc2)N(c2ccccc2)C1=O`, the max response is -7.32% and -1.19% and 8.39%.
For the compound `Cc1cc(=O)n(-c2ccccc2)n1C`, the max response was 5.11% and 3.11% and 1.5%.
Still for that read-out and setting: to `O=C(O)c1cc(N=Nc2ccc(S(=O)(=O)Nc3ccccn3)cc2)ccc1O` belongs -2.85% and -13.7% and 1.5%; to `C[C@]12C=CC(=O)C=C1CC[C@@H]1[C@@H]2[C@@H](O)C[C@@]2(C)[C@H]1CC[C@]2(O)C(=O)CO`, -4.22% and -3.97% and 0.449%.
As to `CC(C)[C@@H]1CC[C@@H](C)C[C@H]1O`, the max response was 3.82% [middle of 5 runs].
For `OCCc1ccccc1`, the max response is 6.34% and 10.1% and 6.75%.
Turning to `O=C(C1CCCCC1)N1CC(=O)N2CCc3ccccc3C2C1` (centres undefined), the max response was -18.7%.
Consider `O=C1NC(=O)c2ccccc21`, for which the max response is 3.82% and -4.14% and 5.86%.
In the case of `O=C(O)CS`, the max response was 1.63% and 9.97% and 1.26%.
With `Cn1cc[nH]c1=S`, the max response is -1.38% and 17.2% and 3.37%.
In the case of `Cc1cn([C@H]2C[C@H](N=[N+]=[N-])[C@@H](CO)O2)c(=O)[nH]c1=O`, the max response was -0.145% and 3.87% and 7.29%.
For `Nc1ccc(S(=O)(=O)c2ccc(N)cc2)cc1`, the max response is 3.77% and -13.4% and 9.1%.
For `O=S(=O)(O)c1ccc2cc(O)ccc2c1`, the max response is -0.603% [middle of 4 runs].
`CCOc1ccc(NC(=O)CC(C)O)cc1` (centres undefined): the max response was -0.988% and -3.57% and -1.9%.
On to `C/C=C/c1ccc(OC)cc1`, for which the max response is -0.468% [middle of 4 runs].
For `O=C1CN(/N=C/c2ccc([N+](=O)[O-])o2)C(=O)N1`, the max response is -21.3% and -17.7%.
Turning to `CC(=O)Nc1nnc(S(N)(=O)=O)s1`, the max response was 3.91% and 1.75% and 9.79%.
In the case of `Cn1c(=O)c2[nH]cnc2n(C)c1=O`, the max response was 0.637% and -1.08% and -2.33%.
In the case of `CC(O)C(=O)O` (centres undefined), the max response is 13.3% and 7.35% and 12.9%.
Same read-out and setting: the value for `Cc1ccc(O)cc1` was 8.24% [middle of 4 runs]; that for `COc1ccc2[nH]cc(CCNC(C)=O)c2c1` was -2.36% and -20% and 4.03%; that for `NC(=O)NC1NC(=O)NC1=O` (centres undefined) was 4.83% and -16.4% and 0.282%.
With `NC(=O)c1ccccc1O`, the max response is 0.307% and -0.424% and 11.5%.
Take `O=c1ccc2ccccc2o1`: the max response was -0.397% and 6.44% and 2.9%.
On the same count and under the same terms, the value for `Cc1cc(=O)[nH]c(=S)[nH]1` was -0.127% and 3.69% and 0.841%; that for `CC(=O)OCC(COC(C)=O)OC(C)=O` was 1.3% and 11.6% and 13.6%; that for `O=C(O)c1cccnc1` was -0.0653% [middle of 4 runs].
